Values joined by “and” are separate entries in the source; they are usually repeats but may differ in a detail not shown here. Identical values can stand only once. The whole screen tested about 230,000 compounds, of which about 310 (0.13%) were called active. Another 2% or so got no clear call; they are omitted. This is one part of a sample in which actives are shown more often than they occur. Calls come from the whole dose curve; as a rule, active = well fitted activation curve with a large enough effect; inconclusive = small, poorly fitted or top-dose-only effect; inactive = no such curve, though single readings can be large or run the other way.
assay: qHTS Multiplex Assay to Identify Dual Action Probes in a Cell Model of Huntington: Cytoprotection (ATP); details: PC12 HTT-Q103 induced, ATP luminescence, 40 h; series mostly up to 56.4 µM; cytoprotection (ATP increase): at the top concentration;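 note: toxic huntingtin expression switched on by the ecdysone agonist tebufenozide; % of control where 0% means no effect; nearly all actives have a fitted effect of over 45% in size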
Source text: NIH Chemical Genomics Center [NCGC]
NIH Molecular Libraries Probe Production centers Network [MLPCN]
Assay Submitter (PI): Wei Zheng
Huntington's disease is a neurodegenerative disorder caused by a trinucleotide repeat expansion in Exon 1 of the Huntingtin gene. The CAG trinucleotide encodes glutamine and polyglutamine expansions cause cell death in selective areas of the brain. Huntington polyglutamine repeats have the tendency to form aggregates which are observable in later stages of the disease. The exact nature of the aggregates, whether toxic, protective, or insignificant, is unclear.
A stable PC12 cell line containing a gene fusion of Exon 1 of the Huntingtin gene linked to GFP under the control of the inducible ecdysone promoter were used as the cell-based model of Huntington Disease for high throughput screening. Exon 1 of the Huntingtin gene contained an expansion of 103 polyglutamines (Q103) which, when expressed, caused cell death and distinct, bright GFP aggregates. The amount of cell death and the size and intensity of GFP aggregates increased over time and induction level. The cell death were quantified with a measurement of ATP content in the cells. A maximal 40-50% of cell death was observed when the Huntington gene was induced in this cell line.
We optimized this assay in a homogeneous 1536 well format. A quantitative high throughput screen (qHTS) was conducted on the PC12 cells which were induced to express the toxic fusion construct. Small molecules which prevented cell death were identified by using a luminescent ATP quantification method (Perkin Elmer's ATPlite).
PC12 cells stably containing a construct with an ecdysone inducible promoter expressing GFP fused to the exon 1 of HTTQ103 (Huntington protein which containing a 103 ployglutamine expansion) were used.
NCGC Assay Protocol Summary:
Sequence, Parameter, Description
1, Reagent, 5 uL 1500 cells/well 1536 TC treated White clear bottom plate
2, Compound, 23 nL Tebufenozide inducer (100 nM final) to all columns
3, Compound, 23 nL 40 uM to 0.5 nM Libraries
5, Reagent, 5 ul ATPLite cell death assay reagent
6, Detector, 4 sec integration with a Viewlux Luminescent
Media consisted of phenol red free DMEM + 5% equine serum (Hyclone # SH30072.03 ), 5% supplemented Bovine Calf Serum (Hyclone # SH30074.03 ), 1x pen/strep, no G418
Control columns: 1 = DMSO, 2= 2 uM teb dilns (1:1), 4 = 100 nM Teb inducer. Sample columns received 100 nM Teb.

Cytoprotection (ATP increase), inactive:
CC(N)(C(=O)O)c1ccc(-c2nn[nH]n2)cc1 (centres undefined) -10.3%, COCCNc1nc2nonc2nc1N(C)Cc1ccc(C)cc1 -6.59% [at 10 µM], COC(=O)CCCC1=CC2=CC(=O)C(C)(OC(=O)c3cccs3)C(=O)C2=CN1c1ccc(CO)cc1 (centres undefined) -11% [at 10 µM], COc1ccc(CC(N)C(=O)NC2C(O)[C@H](n3cnc4c(N(C)C)ncnc43)O[C@@H]2CO)cc1 (some centres undefined) -162%, C[C@H]1Cc2c(COc3ccccc3)nc3c(c2CO1)CN(C(=O)NCc1ccco1)CC3 9.12% [at 10 µM], CCn1c(-c2ccncc2)n[nH]c1=S -8.17%, COc1ccc(C2(C#N)CCC(C(=O)O)CC2)cc1OC1CCCC1 (centres undefined) -6.84%, C/C(Nc1ccc2oc(=O)ccc2c1)=C1/C(=O)CC2[C@@H]1C2(C)C (some centres undefined) 17.8%, CC1(OC(=O)c2ccc(Cl)nc2)C(=O)Cc2cc(-c3ccsc3)ncc2C1=O (centres undefined) -9.48% [at 10 µM], C=CCOC(=O)NC(c1ccc(F)c(F)c1)C(C(=O)COC)C(=O)OC (centres undefined), COc1cccc(CC(=O)N2CCc3nc(COc4ccccc4)c4c(c3C2)CO[C@@H](C)C4)c1 16.2% [at 10 µM], Nc1nc2c(ncn2[C@@H]2O[C@H](COP(=O)(O)OP(=O)(O)OP(=O)(O)O)[C@@H](O)C2O)c(=O)[nH]1 (some centres undefined) -90.9%, CN(C)Cc1ccccc1C1(O)c2ccccc2CSc2ccccc21 (centres undefined) -4.28%, COC(=O)C1=C(C(=O)OC)[C@@H]2N(C)c3ccccc3[C@@]23C[C@@H](C(=O)OC)N(C(C)=O)C3=N1 0.243% [at 10 µM] and 2.58% [at 10 µM], CC(C)C1=CC2=CC[C@H]3[C@](C)(C(=O)O)CCC[C@]3(C)C2CC1 (some centres undefined), NCCC(=O)c1ccccc1N -7.14%, COc1ccc(/C=C2\NC(=O)[C@@H]3Cc4ccccc4CN3C2=O)cc1 -17.8%, CCCCCCCC[C@@H](O)/C=C/C=C/C=C\[C@@H](O)CCCC(=O)O 7.03%, COc1ccc(-c2c(C)cc3oc(=O)cc(-c4ccccc4)c3c2C)cc1F -61.8%, CC(O)[C@@H](N)C(=O)O (some centres undefined) -19.9%, CC(=O)c1cnn(-c2cc(Oc3ccc(F)cc3)ncn2)c1C -0.119%, CC(C)(O)c1ccccc1CC[C@H](SCC1(CC(=O)O)CC1)c1cccc(/C=C/c2ccc3ccc(Cl)cc3n2)c1 -10.2%, COC(=O)C1(C(C)=O)CC2=CC[C@H]3C(=O)N(c4ccccc4)C(=O)[C@H]3[C@@H]2Cc2ccccc2[C@@H]1C[N+](=O)[O-] (some centres undefined), COC(=O)C1=C(C(=O)OC)[C@@H]2N(C)c3ccccc3[C@@]23C[C@@H](C(=O)OC)N(S(=O)(=O)c2cccs2)C3=N1 -27.2% [at 10 µM], COC(=O)CSc1ccc2nnc(CCNS(=O)(=O)c3ccc(C)cc3)n2n1 -3.13%, COc1ccc(C(C)=O)cc1CN1C(=O)NC2(CCCCC2C)C1=O (centres undefined) -14.3%, CCCCCCCC/C=C\CCCCCCCC(=O)NCC(=O)O, CCCCC/C=C\C/C=C\C/C=C\CCCCCCC(N)=O 26.9%, COC(=O)c1cc(C(=O)OCC(=O)Nc2cc(C)on2)cc([N+](=O)[O-])c1 -6.88% [at 10 µM], CSc1ncccc1C(=O)N1CCCC(CCC(=O)NCc2ccccc2F)C1 (centres undefined) 4.93% [at 10 µM], CC(C)c1cnc(NC(=O)Cc2ccccc2)s1 -2.22%, CCNc1nc(NC(C)C)nc(OCCOC(=O)c2ccccc2)n1 -7.6% [at 10 µM], Cc1ccccc1CSCCNC(=O)c1ccc(Cl)c(S(=O)(=O)N2CCOCC2)c1 -0.687% [at 10 µM], COCCCNC(=O)C1CC(=O)N(CCc2ccccc2)C1 (centres undefined) -12%, CC1=C(C/C=C(\C)CCCC(C)CCCC(C)CCCC(C)C)C(=O)c2ccccc2C1=O (centres undefined) -51.3%, C[C@]12CC[C@@H]3c4ccc(O)cc4C[C@@H](CCCCCCCCCS(=O)CCCC(F)(F)C(F)(F)F)C3[C@@H]1CC[C@@H]2O (some centres undefined) 2.26%, COC(=O)C1=C(C(=O)OC)[C@@H]2N(Cc3ccccc3)c3ccccc3[C@@]23C[C@@H](C(=O)OC)N(S(=O)(=O)c2ccc(C(F)(F)F)cc2)C3=N1 23.4% [at 10 µM], CCCCC/C=C\C/C=C\CCCCCCCCCC(=O)NCC(=O)O 2.32%, COc1cc(OC)cc(-c2nc3ccccc3c(=O)n2NC(=O)c2cccnc2Cl)c1 -11.8% [at 10 µM], C[C@H]1Cc2c(COc3ccccc3)nc3c(c2CO1)CN(C(=O)Nc1cccc(C#N)c1)CC3 -20.7% [at 10 µM], COC(=O)C1=C(C(=O)OC)[C@@H]2N(C)c3ccccc3[C@@]23C[C@@H](C(=O)OC)N(C(=O)c2ccco2)C3=N1 -6.19% [at 10 µM], NNc1nnc(NN)c2ccccc12 -57.3%, C=CCC(C)(O)c1ccco1 (centres undefined) 8.72%, CC(C)(Oc1ccc(C2CC2(Cl)Cl)cc1)C(=O)O (centres undefined) 30.1%

Source: PubChem BioAssay AID1471 (National Center for Advancing Translational Sciences (NCATS), 2008)
